# Data: ChEMBL document CHEMBL3988442, “University of Dundee, Small-Polar-MMV Screening Library” (2021)
# Hit rate of the full screen: of about 68,000 compounds, about 25 (0.04%) showed an effect of 50% or more. This excerpt belongs to a sample that is enriched for strong results.
# Target: T1, Methionyl-tRNA synthetase, putative (Leishmania donovani (strain BPK282A1)) (UniProt E9BF75)
# T1 sequence (whole entry): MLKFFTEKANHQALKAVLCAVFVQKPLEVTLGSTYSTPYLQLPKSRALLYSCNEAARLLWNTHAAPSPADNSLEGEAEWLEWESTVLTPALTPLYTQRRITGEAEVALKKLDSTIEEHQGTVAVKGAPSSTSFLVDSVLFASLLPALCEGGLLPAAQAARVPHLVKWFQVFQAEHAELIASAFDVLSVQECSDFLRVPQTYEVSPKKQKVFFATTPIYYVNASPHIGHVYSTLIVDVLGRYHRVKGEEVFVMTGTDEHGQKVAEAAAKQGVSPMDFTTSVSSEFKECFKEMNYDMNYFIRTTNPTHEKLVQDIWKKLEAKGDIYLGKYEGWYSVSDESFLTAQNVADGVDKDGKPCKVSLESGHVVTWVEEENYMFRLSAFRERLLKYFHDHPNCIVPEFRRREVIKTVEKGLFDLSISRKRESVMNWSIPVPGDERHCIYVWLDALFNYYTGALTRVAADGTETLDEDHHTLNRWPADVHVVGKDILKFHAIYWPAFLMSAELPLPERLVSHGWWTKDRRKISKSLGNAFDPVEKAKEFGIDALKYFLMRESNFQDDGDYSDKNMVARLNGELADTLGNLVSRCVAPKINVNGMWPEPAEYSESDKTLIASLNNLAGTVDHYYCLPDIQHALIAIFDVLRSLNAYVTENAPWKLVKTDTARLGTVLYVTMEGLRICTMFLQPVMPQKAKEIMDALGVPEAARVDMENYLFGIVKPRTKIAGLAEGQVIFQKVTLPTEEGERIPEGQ
# Assay: Leishmania donovani Methionine tRNA synthetase (LdMetRS):v6. Primary screen assay
# Type: functional
# Set-up: conc 80 nM, time 150 minutes
row,SMILES,inhibition [%]
1,CNc1cc(-c2ccc(COCCN)cc2)c2cc[nH]c2n1,33.4
2,Cc1nc(CN(C)C(=O)c2ccc(Cn3cnnn3)cc2)cs1,123
3,CS(=O)(=O)N1CC[C@H]2O[C@H](C(=O)NCCc3ccccn3)CC[C@H]21,7.41
4,COCCN1CCN(Cc2ccc(F)c(C)c2)[C@H]2CS(=O)(=O)C[C@H]21,0.741
5,CN(C)S(=O)(=O)N1CC[C@]2(O)CCN(Cc3cccc(F)c3)C[C@@H]2C1,12.9
6,O=C(N1CCOCC(O)C1)C1(c2ccc(Cl)cc2)CCC1 (stereo unspecified),123
7,CN(C)C(c1ccccn1)[C@H]1CC[C@H](CNC(=O)C2CC2)CC1 (stereo partly specified),16
8,COC(=O)CNC(=O)c1cccc(C(=O)N(C)c2ccccc2)c1,95
9,O=C(NCC1CCOCC1)[C@H]1C[C@@H]2CCN(Cc3ccccc3)C[C@H]2O1,18.4
10,Cc1cnn(CCNCc2c(C)nn(-c3ccccc3)c2C)c1,121
11,O=S(=O)(C1CC1)N1C[C@@H]2CN(Cc3ccoc3)CCO[C@@H]2C1,8.7
12,CNC1CCN(C2CCN(c3ccc(-c4ccco4)cc3)CC2)CC1,21
13,CCC1=N[C@@]2(CC[C@@H]3CN(C(=O)NC(C)C)C[C@@H]32)C(=O)N1C,12.4
14,CC(=O)N1[C@H](Cn2cncn2)C[C@@H]2CN(Cc3ccncc3)CC[C@@H]21,5.54
15,CN(C)C(=O)NCc1cc2n(n1)CCN(C[C@H]1[C@@H]3CNC[C@@H]31)C2,12
16,CCC(=O)N1CC[C@@H]2[C@H](CC1)N(Cc1cccc(C)n1)CCS2(=O)=O,14.2

row,SMILES,inhibition [%]
1,COCCNC(=O)c1ccc2ccc(N(C)CC3CC3)n2c1,22.1
2,CCn1cc(CN2C[C@H]3CC[C@@H]2CN(C(=O)C2CCC2)C3)cn1,12.2
3,CO[C@@H]1CC[C@H]2[C@H]1OCCN2S(=O)(=O)c1cn(C)cn1,7.3
4,CO[C@H]1C[C@@H]2CN(C(=O)c3cc4ccc(F)cc4[nH]3)C[C@@H]2C1,13.3
5,COCCNc1nc(-n2nc(C)cc2C)nc2sc3c(c12)CCCC3,9.06
6,NC1CCN(C2CCN(c3ccc(-c4ccco4)cc3)CC2)CC1,42.5
7,CC(C)c1nc(N2CCC(N3CCCC(O)C3)CC2)c2cnn(C)c2n1 (stereo unspecified),14.7
8,Cc1ccc(CN2CC[C@H]3OCC[C@@]3(C(=O)N3CCCO3)C2)o1,6.85
9,CCc1c(C(=O)N2C[C@H]3CC[C@@H]2CN(c2cnccn2)C3)csc1C,13.4
10,OCC1N(Cc2ccc(F)cc2)[C@H]2CC[C@]1(O)CC2 (stereo partly specified),12.3
11,N#Cc1ccccc1CN1C[C@@H]2CC[C@H](C1)N(CC1CCC1)C2=O,19.4
12,CN1CCC(CO[C@H]2CN(C(=O)c3cccn3C)[C@@H]3COC[C@H]23)CC1,8.4
13,CCCN1C[C@H]2CC[C@@H]1CN(Cc1cccc(O)c1)C2,3.78
14,CC(C)Cc1ncc(CNc2cnccc2CO)s1,121
15,CN(CC1CC1)c1ccc2ccc(C(=O)NCCc3ccccc3)cn12,51
